# Measured values taken from PubChem BioAssay (NCATS).
# Several values for one entry are separate records, joined by “and”; a condition that tells them apart may be missing. Equal entries are not always repeated. Inconclusive results are not listed. Where a call stands in place of a potency, no number is given. Some compounds were tested as several samples or in several runs, with calls that do not always agree. A number with no mark means an inactive call. Activity calls are given as the source filed them. Calls follow the shape of the dose curve; as a rule, active = well fitted inhibition curve with a large enough effect; inconclusive = small, poorly fitted or top-dose-only effect; inactive = flat fitted curve, though single readings scatter.
# Legend:
# CRL-7250 = normal cell line; assay: Cytotoxic Profiling of Annotated Libraries Using Quantitative High-Throughput Screening (AID 1296008); conditions: Five cell lines viability, CellTiter-Glo ATP luminescence, 48-72 h; max response: stronger effect = lower value; also: potency is read from the fitted curve at half-maximal effect
# In short: (§1)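 Compounds were pin-transferred onto cells and incubated 48 or 72 hr at 37 degree Celsius, 95% humidity. CellTiter-Glo was added, plates sat 10 min at room temperature, then ATP-coupled luminescence was imaged as the viability read-out.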
# HEK293 = assay: as above; conditions: Five cell lines viability, CellTiter-Glo ATP luminescence, 48-72 h; max response: stronger effect = lower value
# In short: as §1
# HaCat [1] = assay: as above; conditions: Five cell lines viability, CellTiter-Glo ATP luminescence, 48-72 h; max response: stronger effect = lower value
# In short: as §1
# KB-3-1 = assay: as above; conditions: Five cell lines viability, CellTiter-Glo ATP luminescence, 48-72 h; max response: stronger effect = lower value
# In short: as §1
# MCC-13 = assay: qHTS assay to identify novel small-molecules to repurpose for Merkel cell carcinoma treatment (AID 1296009); conditions: MCC and control cell lines, CellTiter-Glo viability, 72 h; series mostly up to 46 µM
# In short: (§2)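 Viability readout: ATP luminescence (CellTiter-Glo) after 72 hr drug exposure at 37 degree celsius. Dose-response format was 8 points for NPC and 11 points for MIPE; data normalized to in-plate controls.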
# MCC-26 = assay: as above; conditions: MCC and control cell lines, CellTiter-Glo viability, 72 h; series mostly up to 46 µM
# In short: as §2
# NIH3T3 = assay: Cytotoxic Profiling of Annotated Libraries Using Quantitative High-Throughput Screening (AID 1296008); conditions: Five cell lines viability, CellTiter-Glo ATP luminescence, 48-72 h; max response: stronger effect = lower value; also: potency is read from the fitted curve at half-maximal effect
# In short: as §1
# HACAT [2] = assay: qHTS assay to identify novel small-molecules to repurpose for Merkel cell carcinoma treatment (AID 1296009); conditions: MCC and control cell lines, CellTiter-Glo viability, 72 h; at 44.8 µM (top of the series) unless noted
# In short: as §2
# HEK293T = assay: as above; conditions: MCC and control cell lines, CellTiter-Glo viability, 72 h; at 44.8 µM (top of the series)
# In short: as §2
# P93_24 = assay: qHTS profiling for inhibitors of Plasmodium falciparum proliferation (AID 504749); conditions: P. falciparum in erythrocytes, SYBR Green DNA, 72 h; series mostly up to 28.7 µM
# In short: (§3)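 Quantitative HTS: compounds pinned into medium, infected erythrocytes added (0.3% parasitemia, 2.5% hematocrit), 72 h culture at 37 C under 5% CO2. Saponin/Triton lysis with SYBR Green I, overnight RT, then fluorescence read.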
# P94_40 = assay: as above; conditions: P. falciparum in erythrocytes, SYBR Green DNA, 72 h; series mostly up to 28.7 µM
# In short: as §3
# PAD = assay: as above; conditions: P. falciparum in erythrocytes, SYBR Green DNA, 72 h; series mostly up to 28.7 µM
# In short: as §3
# PC15 = assay: as above; conditions: P. falciparum in erythrocytes, SYBR Green DNA, 72 h; series mostly up to 28.7 µM
# In short: as §3
# PC26 = assay: as above; conditions: P. falciparum in erythrocytes, SYBR Green DNA, 72 h; series mostly up to 28.7 µM
# In short: as §3
# PC49 = assay: as above; conditions: P. falciparum in erythrocytes, SYBR Green DNA, 72 h; series mostly up to 28.7 µM
# In short: as §3
# SC27B = assay: as above; conditions: P. falciparum in erythrocytes, SYBR Green DNA, 72 h; series mostly up to 28.7 µM
# In short: as §3
# TAB109 = assay: as above; conditions: P. falciparum in erythrocytes, SYBR Green DNA, 72 h; series mostly up to 28.7 µM
# In short: as §3
# TAB113 = assay: as above; conditions: P. falciparum in erythrocytes, SYBR Green DNA, 72 h; series mostly up to 28.7 µM
# In short: as §3
# TAB165 = assay: as above; conditions: P. falciparum in erythrocytes, SYBR Green DNA, 72 h; series mostly up to 28.7 µM
# In short: as §3
# W2 = assay: as above; conditions: P. falciparum in erythrocytes, SYBR Green DNA, 72 h; series mostly up to 28.7 µM
# In short: as §3
# Also: nearly all actives have a fitted effect of over 60% in size.
structure (smiles),measurement,setting,value
O=C(CCN1CCN(C(=O)OCc2cc(Cl)cc(Cl)c2)CC1)c1ccc2[nH]c(=O)oc2c1,max response,CRL-7250,-14.6%
same,outcome,CRL-7250,inactive
same,Potency,HEK293,9.2 µM (active)
same,max response,HEK293,-21.4%
same,max response,HaCat [1],-8.98% and -29.3%
same,max response,KB-3-1,-3.38% and 0.622%
same,Potency,MCC-13,inactive
same,Potency,MCC-26,inactive
O=c1ccn([C@@H]2O[C@H](CO)[C@H](O)[C@H]2O)c(=O)[nH]1,max response,CRL-7250,-5.18%
same,outcome,HEK293,inactive
same,outcome,HaCat [1],inactive
same,outcome,KB-3-1,inactive
same,max response,NIH3T3,-5.13%
same,outcome,HACAT [2],inactive
same,outcome,HEK293T,inactive
same,Potency,MCC-13,inactive
same,Potency,MCC-26,inactive
CC(=Cc1ccccc1)C=C1SC(=S)N(CC(=O)O)C1=O,max response,CRL-7250,-0.535%
same,max response,HEK293,-4.91%
same,outcome,HaCat [1],inactive
same,max response,KB-3-1,-2.93%
same,outcome,NIH3T3,inactive
same,outcome,HACAT [2],inactive
same,Potency,MCC-13,inactive
same,Potency,MCC-26,inactive
CC(=O)Nc1ccc([C@H](C)C(=O)Nc2ncc(C(C)C)s2)cc1,Potency,CRL-7250,2.35 µM (active) and 1.84 µM (active)
same,Potency,HEK293,4.69 µM (active) and 4.11 µM (active)
same,Potency,HaCat [1],10.5 µM (active) and 18.4 µM (active)
same,Potency,KB-3-1,5.17 µM (active)
same,Potency,NIH3T3,8.33 µM (active) and 9.2 µM (active)
CCCCCCCCCCCC1=C(O)C(=O)C=C(O)C1=O,outcome,CRL-7250,inactive
same,outcome,HEK293,inactive
same,outcome,HaCat [1],inactive
same,outcome,KB-3-1,inactive
same,max response,NIH3T3,-3.68%
same,outcome,HACAT [2],inactive
same,outcome,HEK293T,inactive
same,Potency,MCC-13,inactive
same,Potency,MCC-26,inactive
COCCOc1nc(-c2ccc(Cl)c(Cl)c2)n(-c2ccc(NC(=O)CCl)cc2)n1,Potency,CRL-7250,6.62 µM (active)
same,Potency,HEK293,3.72 µM (active) and 4.61 µM (active)
same,outcome,HaCat [1],inactive
same,Potency,KB-3-1,18.7 µM (active)
same,Potency,NIH3T3,4.11 µM (active)
same,outcome,HACAT [2],inactive
same,Potency,MCC-13,inactive
same,Potency,MCC-26,inactive
Cc1c[nH]c(C=C2C(=O)Nc3ccccc32)c1CCC(=O)O,Potency,CRL-7250,6.62 µM (active)
same,Potency,HEK293,3.32 µM (active)
same,outcome,HaCat [1],inactive
same,max response,KB-3-1,-13.5%
same,max response,NIH3T3,-18.5%
same,outcome,HACAT [2],inactive
same,Potency,MCC-13,inactive
same,Potency,MCC-26,inactive
CC=CC(=O)N(CC)c1ccccc1C,max response,CRL-7250,-6.43%
same,outcome,HEK293,inactive
same,outcome,HaCat [1],inactive
same,max response,KB-3-1,2.01%
same,max response,NIH3T3,3.96%
same,outcome,HACAT [2],inactive
same,outcome,HEK293T,inactive
same,Potency,MCC-13,inactive
same,Potency,MCC-26,inactive
Clc1ccc(-c2nc3sccn3c2C=NOCc2ccc(Cl)c(Cl)c2)cc1,max response,CRL-7250,-8.97%
same,max response,HEK293,-1.21%
same,outcome,HaCat [1],inactive
same,max response,KB-3-1,-5.79%
same,max response,NIH3T3,-1.3%
same,outcome,HACAT [2],inactive
same,Potency,MCC-13,inactive
same,Potency,MCC-26,inactive
CCC(CC)[C@H](NC(C)=O)[C@@H]1[C@H](O)[C@@H](C(=O)O)C[C@@H]1N=C(N)N,max response,CRL-7250,2.58%
same,max response,HEK293,-9.34%
same,outcome,HaCat [1],inactive
same,max response,KB-3-1,7.98%
same,outcome,NIH3T3,inactive
same,outcome,HACAT [2],inactive
same,Potency,MCC-13,inactive
same,Potency,MCC-26,inactive
CC(=O)O[C@]1(C(C)=O)CC[C@@H]2[C@@H]3C[C@H](C)C4=CC(=O)CC[C@]4(C)[C@H]3CC[C@@]21C,max response,CRL-7250,2.81%
same,outcome,HEK293,inactive
same,outcome,HaCat [1],inactive
same,outcome,KB-3-1,inactive
same,max response,NIH3T3,-6.3%
same,outcome,HACAT [2],inactive
same,outcome,HEK293T,inactive
same,Potency,MCC-13,inactive
same,Potency,MCC-26,inactive
CC(C(=O)O)c1ccc(-c2ccccc2)c(F)c1 (configuration not stated),max response,CRL-7250,2.91%
same,max response,HEK293,1.61%
same,outcome,HaCat [1],inactive
same,max response,KB-3-1,-1.08% and -0.207%
same,max response,NIH3T3,-0.252%
same,outcome,HACAT [2],inactive
same,Potency,MCC-13,inactive
same,Potency,MCC-26,inactive
C=C1C(=O)OC(CCCCCCCC)C1C(=O)O (configuration not stated),outcome,CRL-7250,inactive
same,outcome,HEK293,inactive
same,outcome,HaCat [1],inactive
same,max response,KB-3-1,-17.3%
same,max response,NIH3T3,2.38%
same,outcome,HACAT [2],inactive
same,outcome,HEK293T,inactive
same,Potency,MCC-13,inactive
same,Potency,MCC-26,inactive
OC[C@@H](O)[C@H](O)[C@H](O)[C@@H](O)CO,max response,CRL-7250,3.59% and -3.14%
same,outcome,HEK293,inactive
same,outcome,HaCat [1],inactive
same,max response,KB-3-1,-5.61% and 12.2%
same,outcome,NIH3T3,inactive
same,outcome,HACAT [2],inactive
same,outcome,HEK293T,inactive
same,Potency,MCC-13,inactive
same,Potency,MCC-26,inactive
CN1CCN(CCOc2cc(OC3CCOCC3)c3c(Nc4c(Cl)ccc5c4OCO5)ncnc3c2)CC1,Potency,CRL-7250,10.3 µM (active)
same,Potency,HEK293,26.4 µM (active) and 16.4 µM (active)
same,Potency,HaCat [1],3.32 µM (active) and 366 nM (active)
same,max response,KB-3-1,2.81% and -8.03%
same,Potency,NIH3T3,1.66 µM (active) and 651 nM (active)
COc1ccc2c3c1OC1C[C@@H](O)C=C[C@@]31CCN(C)C2 (some centres not stated),max response,CRL-7250,-0.2%
same,max response,HEK293,-3.03%
same,outcome,HaCat [1],inactive
same,max response,KB-3-1,-3.8%
same,max response,NIH3T3,1.03%
same,outcome,HACAT [2],inactive
same,Potency,MCC-13,inactive
same,Potency,MCC-26,inactive
CO[C@@H](C(=O)N1Cc2[nH]nc(NC(=O)c3ccc(N4CCN(C)CC4)cc3)c2C1)c1ccccc1,Potency,CRL-7250,5.26 µM (active)
same,Potency,HEK293,4.18 µM (active)
same,Potency,HaCat [1],2.35 µM (active)
same,Potency,KB-3-1,11.8 µM (active)
same,Potency,NIH3T3,14.8 µM (active)
CCN(CC)C(=O)c1ccc(O)c(OC)c1,outcome,P93_24,inactive
same,Potency,P94_40,inactive
same,outcome,PAD,inactive
same,outcome,PC15,inactive
same,Potency,PC26,inactive
same,outcome,PC49,inactive
same,Potency,SC27B,inactive
same,outcome,TAB109,inactive
same,Potency,TAB113,inactive
same,Potency,TAB165,inactive
same,Potency,W2,inactive
same,max response,CRL-7250,-9.2%
same,max response,HEK293,-4.79%
same,outcome,HaCat [1],inactive
same,max response,KB-3-1,2.39% and -3.02%
same,max response,NIH3T3,-4.21%
same,outcome,HACAT [2],inactive
same,Potency,MCC-13,inactive
same,Potency,MCC-26,inactive
